# A number with no mark means an inactive call. Activity calls are given as the source filed them. No rule for the calls is given here.
# Assay: compounds altering circadian rhythm period length – cell-based, LOPAC library, luminescence reporter (AID 2774);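 also: values are relative to mean of DMSO wells on each plate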
# Details: circadian reporter cells, at 7 µM, actives lie on both sides
row,SMILES,period change
1,C=CCN1C[C@@H](C)N([C@H](c2ccc(C(=O)N(CC)CC)cc2)c2cccc(OC)c2)C[C@@H]1C,0 h
2,N#CC(=Cc1ccc(O)c(O)c1)C(N)=S,-0.06 h
3,N[C@@]1(C(=O)O)CC[C@@H](C(=O)O)C1,-0.105 h
4,CCNC(=O)[C@H]1O[C@@H](n2cnc3c(N)ncnc32)C(O)[C@H]1O (some centres undefined),-0.025 h
5,C[C@@H]1O[C@H](C[N+](C)(C)C)C[C@H]1O,-0.03 h
6,C=CCN1CCC23c4c5ccc(O)c4O[C@H]2C(=O)CC[C@@]3(O)C1C5 (some centres undefined),-0.035 h
7,CC(N)c1cccc(Cl)c1Cl (centres undefined),0.03 h
8,Oc1ccc2c3c1O[C@H]1c4[nH]c5ccccc5c4C[C@@]4(O)C(C2)N(CC2CC2)CCC314 (some centres undefined),0.005 h
9,COc1cc(C(O)CN)ccc1O (centres undefined),-0.145 h
10,C[C@@H]1O[C@@H](O[C@H]2C[C@@H](O)[C@]3(CO)[C@@H]4C(CC[C@]3(O)C2)[C@@]2(O)CC[C@H](C3COC(=O)C3)[C@@]2(C)C[C@H]4O)[C@H](O)[C@H](O)[C@H]1O (some centres undefined),-0.47 h
11,c1ccc2cc(CC3=NCCN3)ccc2c1,0.04 h
12,NC1CC1c1ccccc1 (centres undefined),0.03 h
13,NC(CCP(=O)(O)O)C(=O)O (centres undefined),0.135 h
14,COc1ccc2c(c1)C13CCCCC1C(C2)N(C)CC3 (centres undefined),0 h
15,C=CCN1CC[C@]23CCCCC2[C@H]1Cc1ccc(O)cc13 (some centres undefined),0.175 h
16,O=C1CC[C@@]2(O)C3Cc4ccc(O)c5c4C2(CCN3CC2CC2)[C@H]1O5 (some centres undefined),-0.05 h
17,NC(CP(=O)(O)O)C(=O)O (centres undefined),-0.025 h
18,C[C@]12Cc3cn4c(nc3C=C1CCC1C2CC[C@@]2(C)[C@H]1CC[C@@]2(O)C#N)nc1ccccc14 (some centres undefined),0.285 h
19,CCCCCCCCCCCCCC(=O)O[C@@H]1[C@@H](C)[C@@]2(O)[C@@H](C=C(CO)C[C@@]3(O)C(=O)C(C)=C[C@@H]23)C2C(C)(C)[C@@]21OC(C)=O (some centres undefined),-1.74 h (active)

# Reference: PubChem BioAssay
